In PubChem BioAssay (NCI):
About 83,000 compounds went through this panel and 20% of them were active in at least one assay; those are over-represented in the sample as a whole.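 A percent growth of 40 corresponds to 60% growth inhibition; 0 means no net growth; -100 means all cells died. Active threshold: below 10.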 Calls of active or inactive are those of the source.

Assays:
Experiment in all cases: NCI-60 one-dose screen, 48 h (100 = growth as untreated, 0 = no growth, -100 = all killed)
Settings in all cases: 10 µM unless noted
MOLT-4 leukemia = tested on: MOLT-4 leukemia
SR leukemia = tested on: SR leukemia
RPMI-8226 leukemia = tested on: RPMI-8226 leukemia
OVCAR-8 ovarian = tested on: OVCAR-8 ovarian
OVCAR-5 ovarian = tested on: OVCAR-5 ovarian
OVCAR-4 ovarian = tested on: OVCAR-4 ovarian
SK-OV-3 ovarian = tested on: SK-OV-3 ovarian
IGROV1 ovarian = tested on: IGROV1 ovarian
OVCAR-3 ovarian = tested on: OVCAR-3 ovarian
HS 578T breast = tested on: HS 578T breast
NCI/ADR-RES ovarian = tested on: NCI/ADR-RES ovarian
T-47D breast = tested on: T-47D breast
BT-549 breast = tested on: BT-549 breast
MDA-MB-435 melanoma = tested on: MDA-MB-435 melanoma
SW-620 colon = tested on: SW-620 colon
MCF7 breast = tested on: MCF7 breast
HCT-116 colon = tested on: HCT-116 colon
HCC-2998 colon = tested on: HCC-2998 colon
KM12 colon = tested on: KM12 colon

Row | SMILES | growth (MOLT-4 leukemia) | growth (SR leukemia) | growth (RPMI-8226 leukemia) | growth (OVCAR-8 ovarian) | growth (OVCAR-5 ovarian) | growth (OVCAR-4 ovarian) | growth (SK-OV-3 ovarian) | growth (IGROV1 ovarian) | growth (OVCAR-3 ovarian) | growth (HS 578T breast) | growth (NCI/ADR-RES ovarian) | growth (T-47D breast) | growth (BT-549 breast) | growth (MDA-MB-435 melanoma) | growth (SW-620 colon) | growth (MCF7 breast) | growth (HCT-116 colon) | growth (HCC-2998 colon) | growth (KM12 colon)
1 | CC(=O)O[C@H]1C(=O)[C@@]2(C)[C@H]([C@H](OC(=O)c3ccccc3)[C@]3(O)C[C@H](OC(=O)[C@H](OC(=O)OCC4COC(C)(C)O4)[C@@H](NC(=O)c4ccccc4)c4ccccc4)C(C)=C1C3(C)C)[C@]1(OC(C)=O)CO[C@@H]1C[C@@H]2O (stereo partly specified) | 35.8% (inactive) | 35.7% (inactive) | 13% (inactive) | 39.3% (inactive) | 20.8% (inactive) | 79% (inactive) | 48.5% (inactive) | 35.3% (inactive) | 15% (inactive) | 30.5% (inactive) | 91.4% (inactive) | 40.7% (inactive) | 38.2% (inactive) | -49.6% (active) | 38.7% (inactive) | 18.9% (inactive) | 19.2% (inactive) | 39.9% (inactive) | 18.7% (inactive)
2 | COc1cc([C@@H]2c3cc4c(cc3[C@H](OC(C)=O)[C@H]3COC(=O)[C@H]23)OCO4)cc(OC)c1OC | 16.7% (inactive) | 9.46% (active) | 23.4% (inactive) | 21.1% (inactive) | 56.4% (inactive) | 41.3% (inactive) | 39.3% (inactive) | 21.2% (inactive) | 1.52% (active) | 46.6% (inactive) | 3.8% (active) | 57.8% (inactive) | 31.5% (inactive) | -8.58% (active) | 27.3% (inactive) | 14.9% (inactive) | 7.01% (active) | – | 17.8% (inactive)
3 | Cc1cc(-c2nc3cc(F)ccc3[se]2)cc(F)c1N | 83.6% (inactive) | 23.9% (inactive) | 66.8% (inactive) | 104% (inactive) | 51.2% (inactive) | 63.3% (inactive) | 73.6% (inactive) | 37.3% (inactive) | 87.2% (inactive) | 102% (inactive) | 98.7% (inactive) | 14.2% (inactive) | 84.4% (inactive) | 101% (inactive) | 90.7% (inactive) | 2.88% (active) | 71.2% (inactive) | 35.5% (inactive) | 61.2% (inactive)
4 | O=C(Nc1ccc(O)cc1)C(Cl)(Cl)Cl | 104% (inactive) | 96.6% (inactive) | 112% (inactive) | 97.1% (inactive) | 102% (inactive) | 105% (inactive) | 98.2% (inactive) | 100% (inactive) | 124% (inactive) | 112% (inactive) | 99.4% (inactive) | 89.5% (inactive) | 91.2% (inactive) | 103% (inactive) | 110% (inactive) | 99.1% (inactive) | 103% (inactive) | – | 103% (inactive)
5 | CC[C@H](C)[C@H](NC(=O)NC(C)(C)C)C(=O)N(C)[C@H](C[C@@H](OC(C)=O)c1nc(C(=O)N[C@@H](Cc2ccccc2)C[C@H](C)C(=O)OC)cs1)C(C)C | 17.4% (inactive) | 10.6% (inactive) | -3.75% (active) | 18% (inactive) | 34.8% (inactive) | 36.2% (inactive) | 14.9% (inactive) | 24.5% (inactive) | -16.8% (active) | 3.72% (active) | 23.3% (inactive) | 53.5% (inactive) | -14.6% (active) | -44.9% (active) | 20.5% (inactive) | 13.1% (inactive) | 1.01% (active) | 20% (inactive) | 13.8% (inactive)
6 | Cc1cc(N(CCCl)CCCl)ccc1/C=N\NC(=O)c1ccncc1 | 58.8% (inactive) | 47.9% (inactive) | 90.6% (inactive) | 61.9% (inactive) | 54.5% (inactive) | 89.1% (inactive) | 95.4% (inactive) | 87% (inactive) | 90.8% (inactive) | 109% (inactive) | 80.5% (inactive) | 54.4% (inactive) | 75.1% (inactive) | 89.1% (inactive) | – | 62% (inactive) | 78.8% (inactive) | 107% (inactive) | 95.6% (inactive)
7 | C[C@]12CCc3sc(-c4cccc(F)c4)nc3C1=CC[C@@H]1[C@@H]2CC[C@]2(C)C(=O)CC[C@@H]12 | 5.82% (active) | 5.11% (active) | -2.88% (active) | 28.5% (inactive) | 87.2% (inactive) | 65.1% (inactive) | 17.9% (inactive) | 0.597% (active) | 7.89% (active) | 27.4% (inactive) | 68.3% (inactive) | 3.07% (active) | 23.2% (inactive) | 49.2% (inactive) | 3.81% (active) | 10.8% (inactive) | 0.513% (active) | – | 46.5% (inactive)
8 | CCOP(=O)(Nc1ccc2c(c1)/C(=N/NC(N)=S)c1ccccc1-2)OCC | 92% (inactive) | 109% (inactive) | 93.5% (inactive) | 94.7% (inactive) | 105% (inactive) | 96.9% (inactive) | 114% (inactive) | 132% (inactive) | 105% (inactive) | 82% (inactive) | 100% (inactive) | – | 101% (inactive) | 107% (inactive) | 115% (inactive) | 69.6% (inactive) | 103% (inactive) | 119% (inactive) | 88.9% (inactive)
9 | COC(=O)[C@@H](C)C[C@H](Cc1ccc2ccccc2c1)NC(=O)c1csc([C@@H](C[C@H](C(C)C)N(C)C(=O)[C@@H](NC(=O)[C@H]2CCCCN2C)C(C)C)OC(C)=O)n1 | -2.64% (active) | 6.75% (active) | 23.3% (inactive) | 37.9% (inactive) | 77.6% (inactive) | 53% (inactive) | 56.5% (inactive) | 22.7% (inactive) | 55.8% (inactive) | 40.8% (inactive) | 60.3% (inactive) | 72.9% (inactive) | -22.3% (active) | 19.7% (inactive) | 51.2% (inactive) | 17% (inactive) | 51.4% (inactive) | – | 36.2% (inactive)
10 | COc1cc([N+](=O)[O-])c2nc(C)ccc2c1[N+](=O)[O-] | 98.2% (inactive) | 82.2% (inactive) | 80.7% (inactive) | 89.1% (inactive) | 131% (inactive) | 103% (inactive) | 119% (inactive) | 109% (inactive) | 44.2% (inactive) | 106% (inactive) | 105% (inactive) | – | 97.4% (inactive) | 71.3% (inactive) | 72.7% (inactive) | 69.1% (inactive) | 63.5% (inactive) | 107% (inactive) | 79.8% (inactive)
11 | COc1ccc(C(=O)c2cc(OC)c(OC)c(OC)c2)cc1OC(C)=O | 13.9% (inactive) | 11.9% (inactive) | 20.4% (inactive) | 15.6% (inactive) | 57.9% (inactive) | 57.7% (inactive) | 24.2% (inactive) | 25.6% (inactive) | 5.13% (active) | 44.3% (inactive) | – | 55.2% (inactive) | 8.56% (active) | -16.3% (active) | 25.1% (inactive) | 15.7% (inactive) | 6.24% (active) | 25.5% (inactive) | 11.2% (inactive)
12 | O=C(Nc1ccc([N+](=O)[O-])cc1)C(Cl)(Cl)Cl | 107% (inactive) | 94.1% (inactive) | 106% (inactive) | 100% (inactive) | 95.6% (inactive) | 103% (inactive) | 115% (inactive) | 93.5% (inactive) | 117% (inactive) | 99.8% (inactive) | 99.6% (inactive) | 80.7% (inactive) | 91.6% (inactive) | 104% (inactive) | 105% (inactive) | 85.9% (inactive) | 91.1% (inactive) | – | 97.1% (inactive)
13 | O=C(N/N=C\c1ccc(N(CCCl)CCCl)cc1Cl)c1cccnc1 | 87.5% (inactive) | 99.5% (inactive) | 82.4% (inactive) | 96% (inactive) | -3.04% (active) | 53.7% (inactive) | 95.3% (inactive) | 37% (inactive) | 57.6% (inactive) | 119% (inactive) | 86.4% (inactive) | – | 90.7% (inactive) | 104% (inactive) | 79.2% (inactive) | 34.4% (inactive) | 43% (inactive) | 76.8% (inactive) | 102% (inactive)
14 | CC(=O)O[C@H]1C(=O)[C@@]2(C)[C@H]([C@H](OC(=O)c3ccccc3)[C@]3(O)C[C@H](OC(=O)[C@H](OC(=O)OC[C@H]4COC(C)(C)O4)[C@@H](NC(=O)c4ccccc4)c4ccccc4)C(C)=C1C3(C)C)[C@]1(OC(C)=O)CO[C@@H]1C[C@@H]2O | 11.7% (inactive) | 17.9% (inactive) | 6.27% (active) | 15.9% (inactive) | 6.17% (active) | 55.6% (inactive) | 22.2% (inactive) | 18.8% (inactive) | 6.13% (active) | 3.36% (active) | 70.1% (inactive) | 31.3% (inactive) | 9.68% (active) | -73.7% (active) | 27.8% (inactive) | 9.62% (active) | 4.97% (active) | – | 11.9% (inactive)
15 | COc1ccc(C(=O)c2sc3nc4c(cc3c2N)N2CCC4CC2)cc1OC | 77.3% (inactive) | 83.4% (inactive) | 51.4% (inactive) | 85.7% (inactive) | 107% (inactive) | 85.7% (inactive) | 96.2% (inactive) | 104% (inactive) | 100% (inactive) | 100% (inactive) | 79.4% (inactive) | – | 81.5% (inactive) | 99.9% (inactive) | 126% (inactive) | 84.5% (inactive) | 86.2% (inactive) | 109% (inactive) | 97.7% (inactive)
16 | COc1cc(/C=N/C2=C(C#N)C(c3ccco3)c3c(c4cc(C)ccc4oc3=O)O2)cc(OC)c1OC (stereo unspecified) | 106% (inactive) | 74.8% (inactive) | 101% (inactive) | 101% (inactive) | 105% (inactive) | 97.6% (inactive) | 92.6% (inactive) | 83.1% (inactive) | 91.4% (inactive) | 64.3% (inactive) | – | 88.2% (inactive) | 91.1% (inactive) | 26.1% (inactive) | 81.7% (inactive) | 70.1% (inactive) | 84.9% (inactive) | 109% (inactive) | 81.4% (inactive)
